Vaccinia Venus – inhibitors of vaccinia virus (Venus reporter); Vaccinia virus Venus reporter expression, fluorescence; Potency, µM (titrated, usually from 36.5 µM), without a hit: at the top dose activity change, negative = inhibition, usual class: inhibitors; 330,000 tested, 0.46% active; AID 720580; calls by dose curve; tested in A549 cells; further: nearly all actives have a fitted effect of over 30% in size
Vaccinia mCherry – inhibitors of vaccinia virus infection (mCherry reporter signal). Vaccinia virus mCherry reporter infection, fluorescence. 310,000 tested, 0.63% active. Potency, µM (titrated, usually from 36.5 µM), inactives show at the highest dose activity change, negative = inhibition, actives largely listed as inhibitors. AID 720579; calls by dose curve; tested in A549 cells; further: nearly all actives have a fitted effect of over 35% in size
AMA1-RON2 inh – disrupts binding of P. falciparum AMA1 to RON2. AlphaScreen AMA1-biotinylated RON2 peptide binding. Potency, µM (top dose mostly 58.2 µM), for inactives: at the top dose activity change, negative = inhibition, most hits filed as inhibitors. 360,000 tested, 0.2% active. AID 720542;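 further: 0% = vehicle wells and -100% = peptide control; nearly all actives have a fitted effect of over 45% in size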
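AMA1 (3D7) with his tag at 25 nM final met compounds first, then biotinylated RON2 peptide at 25 nM; detection used donor plus acceptor beads, 10 µg/mL apiece, read by AlphaScreen after 30 min at room temperature.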
Pf growth 96h – P. falciparum growth inhibition at 96 hour, primary screen for plastid delayed-death inhibitors | P. falciparum luciferase reporter growth, 96 h | Potency, µM (top dose mostly 28.7 µM), for the others: at the top dose activity change, negative = inhibition, most hits filed as inhibitors | 320,000 tested, 6.9% active
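Parasite growth measured via integrated firefly luciferase reporter in P. falciparum. Infected erythrocytes at 2% hematocrit, 0.05% parasitemia final were treated 96 hours at 37 C under 5% CO2, and luminescence was read.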
Pf growth 48h – P. falciparum growth inhibition at 48 hours (one generation); AID 504832; P. falciparum luciferase growth in erythrocytes, 48 h; 310,000 tested, 5.9% active; Potency, µM (highest dose often 28.7 µM), for the others: at the highest dose activity change, negative = inhibition, hits mostly inhibitors
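Luciferase-expressing parasites in RBCs, 2% Hct / 0.1% parasitemia final; RPMI 1640 + 0.5% Albumax; 37 C, 5% CO2, one generation; luminescence read-out, lower signal = inhibition.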
* hit, by the source's call; i = inactive; ? = inconclusive; . = no result shown; [ ] = another dose, or the depositor's remark. Only some compounds are listed: those with a hit (about 8.7% of all), similar ones and a draw of the others. Unless noted, the call rests on the fitted dose curve; in most records, active means well fitted curve in the direction sought with a large enough effect; inconclusive means small, poorly fitted or top-dose-only effect, or another doubt; inactive means no such curve, though single readings can be large; an effect the other way counts as inactive or inconclusive. Unless noted, on the % scale 0 is the no-effect control and ±100 the full control effect; potency means the concentration at half of the fitted maximal effect.

SMILES	Vaccinia Venus	Vaccinia mCherry	AMA1-RON2 inh	Pf growth 96h	Pf growth 48h
COC(=O)C1C(=O)c2c([nH]c(C(=O)OC3CCCCCC3)c2C)CC1C (configuration not stated)	-7%	0%	-16%	8.3µM*	-37%
O=C(NC1(C(F)(F)F)C(=O)Nc2c1c(=O)[nH]c(=O)n2-c1ccccc1)c1ccccc1Cl (configuration not stated)	-12%	-3%	.	.	.
O=C1N=c2ccccc2=C1c1sc(=S)n(NC(=O)c2cccc(O)c2)c1O	.	.	13%	1.9µM*	-1%
COC(=O)c1cc(OC)c(OC)cc1NC(=O)c1cccc(C)c1	0%	i	-13%	-17%	?
Cc1ccc2c(c1)N(CC(=O)Nc1ccccc1C(F)(F)F)C(=O)c1cccnc1O2	-16%	-10%	.	.	.
O=C(Nc1ccc(Br)cc1F)c1cc(S(=O)(=O)NCc2ccc(F)cc2)ccc1F	-25%	-18%	.	.	.
O=C(CSc1nc2ccc(Nc3nc(N4CCCC4)nc(N4CCCC4)n3)cc2s1)NCc1ccco1	.	.	2%	?	12µM*
COc1ccc(Cl)cc1NC(=O)c1cc(-c2cc(C)ccc2O)n[nH]1	-9%	?	67%	2.3µM*	1.9µM*
CC(C)C1/C(=N/O)CC(c2ccccc2)NC1c1ccccc1 (configuration not stated)	-12%[7.34 µM]	-2%[7.34 µM]	-15%	9.3µM*	13µM*
COc1ccc(-c2noc(CSc3nnc(-c4ccncc4)n3-c3cccc(C)c3)n2)cc1OC	?	-10%	.	.	.
CCN(CC)c1ccc(Nc2nc(-c3cccnc3)cs2)cc1	-23%	-24%	28µM*	?	?
Cc1ccc(C)c(NC(=O)CCN2CC(C)CC(C)C2)c1 (configuration not stated)	.	.	-2%	?	4%
CCOc1ccc(OCC)c(NC(=O)CN2CCN(c3cccc(C)c3)CC2)c1	-24%	?	-24%	-13%	13µM*
CCOC(=O)Nc1ccc2c(c1)N(C(=O)CN1CCN(CCO)CC1)c1ccccc1CC2	-11%	i	33%	12µM*	?
COc1cc(/C=C/c2ccc3c(Br)cc(Br)c(O)c3n2)ccc1O	.	.	99%	3.7µM*	9.3µM*
CCOC(=O)c1cc(-c2ccc(C)cc2)n(CCC(=O)NCCCOC)c1C	-8%	-8%	-1%	.	0%
CC(C)c1ccc(/C=C2\SC(=S)N(CCC(=O)N3CCCCC3CCO)C2=O)cc1 (configuration not stated)	.	.	-4%	9.3µM*	-13%
CCCCOc1cc(C(=O)NCCN(CC)CC)c2ccccc2n1	-9%	0%	11%	10µM*	13µM*
CCOc1ccc(C(O)(CCC(C)C)C(CN2CCOCC2)c2ccccc2)cc1 (configuration not stated)	-23%	i	-3%	12%	7.4µM*
COc1ccc(-n2c(SCC(=O)N3CCc4ccccc43)nnc2-c2c[nH]c3ccccc23)cc1	4%	7%	2%	-16%	-25%
Cc1cc(C)cc(C(=O)N2CCN(c3ccccn3)CC2)c1	-10%	-8%	6%	12µM*	6%
O=C(CC(c1ccccc1)c1ccccc1)Nc1ccncc1	-9%	-25%	-14%	10µM*	?
Cc1cc(C(C)(C)C)c(OC(=O)[C@@H]2OC(c3ccccc3)=C[C@H]2c2ccccc2)c(C(C)(C)C)c1	-1%	i	1%	?	5.2µM*
O=C(CSCc1cccc(CSCC(=O)Nc2ccc3ccccc3c2)n1)Nc1ccc2ccccc2c1	11µM*	11µM*	1%	.	.
COc1ccc(Sc2cnn(-c3ccccc3)c(=O)c2Cl)cc1	?	13µM*	1%	-16%	4%
COc1ccc(-c2cn3nc(N4CCCC(C(=O)Nc5cccc(OC)c5)C4)sc3n2)cc1 (configuration not stated)	-14%	-9%	.	.	.
COc1ccc(CNC(=O)Cn2c(=O)oc3cc(S(=O)(=O)N4CCCCCC4)ccc32)cc1	-9%	-12%	.	.	.
Cc1ccc(C)c(NC(=O)Cn2ncc3c([nH]c4ccccc43)c2=O)c1	-2%	2%	.	.	.
O=C(N/C(=C/c1cccs1)C(=O)N1CCCCCC1)c1ccccc1	-13%	-10%	-1%	6%	?
Cc1cc(O)cc(C)c1Cl	-12%	-15%	-8%	8.5µM*	15µM*

Screening results as filed in PubChem.
